Screens as filed in PubChem BioAssay.
hgDAF12 agonist: hgDAF-12 agonism, primary luciferase screen; HEK293 GAL4-hgDAF12 UAS-luciferase reporter, agonist luminescence; normalized to butyrate control; activation, % at 6.8 µM; 1.8% of 370,000 active; AID 687014;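 active means activation above a cutoff set at the mean of all screened compounds plus 3 SD, cut at about 10% in these data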;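 further: 0% = DMSO wells and 100% = sodium butyrate wells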
ssDAF-12 act: activates DAF-12 receptor from parasite S. stercoralis; HEK293 ssDAF-12/GRIP1 lit1-tk-luc reporter, luminescence; % of 3 µM dafachronic acid response; activation, % at 6.8 µM; 1% of 370,000 active;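 active means activation above the mean over all tested compounds plus 3 SD, cut at about 0.9% in these data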;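 further: 0% = DMSO-only wells and 100% = 3 µM delta7-dafachronic acid wells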
DAX1 inh-1: NR0B1 (DAX1) inhibition; P51843; HEK293 Gal4-DAX1 luciferase reporter, luminescence; inhibition, % at 6.75 µM; 0.99% of 340,000 active;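 active means inhibition above the mean over all tested compounds plus 3 SD, cut at about 4.2% in these data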;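 further: 0% = DAX1-transfected cells with DMSO and 100% = empty-vector control cells with DMSO; inhibition shows as a rise in luminescence from relieved DAX1 repression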
Target sequence (P51843 207-470 limits assumed): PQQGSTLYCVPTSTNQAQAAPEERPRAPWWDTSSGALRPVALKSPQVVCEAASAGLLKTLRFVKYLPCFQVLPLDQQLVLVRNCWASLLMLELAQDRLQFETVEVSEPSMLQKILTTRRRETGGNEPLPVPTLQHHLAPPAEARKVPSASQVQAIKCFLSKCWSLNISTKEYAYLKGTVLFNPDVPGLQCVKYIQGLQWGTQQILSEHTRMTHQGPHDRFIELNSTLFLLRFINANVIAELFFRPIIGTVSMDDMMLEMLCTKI
hcDAF12 agonist: H. contortus DAF-12 activation, primary screen; HEK293 hcDAF-12 lit1-tk-luc reporter, luminescence; 0% DMSO, 100% Δ7-dafachronic acid; activation, % at 6.8 µM; 1.4% of 370,000 active; AID 652067;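 active means activation above the mean of all tested compounds plus 3 SD, cut at about 5.5% in these data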;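 further: 100% = response to 3 µM Δ7-dafachronic acid high control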
DAX1 inh-2: inhibitors of DAX1 repression of SF-1 activated StAR promoter; HEK293T StAR-luciferase reporter, SF-1/DAX-1 repression relief; 1.1% of 370,000 active; inhibition, % at 6.8 µM; AID 652010;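 active means inhibition above the mean over all tested compounds plus 3 SD, cut at about 3.6% in these data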;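 further: 0% = DAX-1 cells with DMSO and 100% = cells lacking DAX-1 with DMSO; higher inhibition means more luminescence from relief of DAX-1 repression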
DAX1 inh confirm: confirmation of human DAX1 (NR0B1) inhibitors | shares compounds with DAX1 inh-2 | inhibition, % at 6.8 µM | AID 652134 | 87% of 2,400 active | HEK293T StAR-promoter luciferase reporter, SF-1/DAX-1 repression;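 active means inhibition above the average of every tested compound plus 3 SD, cut at about 3.8% in these data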;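 further: 0% = DAX-1 cells with DMSO and 100% = no DAX-1 control cells with DMSO; active compounds raise luminescence by relieving repression of the StAR reporter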
SF1 AF2mut Luc: nonselective inhibitor or artifact in SF-1 mutant DAX1 counter-screen. 78% of 2,400 active. HEK293 StAR-luciferase, SF-1 AF2 mutant, luminescence. shares compounds with DAX1 inh-2. inhibition, % at 6.8 µM. AID 652136;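 active means inhibition above the mean of all tested compounds plus 3 SD, cut at about 3% in these data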;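 further: 0% = DAX-1 transfected cells with DMSO and 100% = cells without DAX-1 with DMSO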
LXRb hcDAF ctr: counter-screen for hcDAF-12 agonists: agonists of human LXR-beta. 3,400 tested, under 10 active. shares compounds with hcDAF12 agonist. AID 743027. HEK293 Gal4-LXR tk-luc reporter, luminescence, 24 h; normalized: DMSO 0%, positive control 100%. activation, % at 6.8 µM;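 active means mean percent activation of the reporter above a cutoff set as the average over tested compounds plus their standard deviation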
Target sequence (P55055 whole entry, looked up, the tested form may be a part): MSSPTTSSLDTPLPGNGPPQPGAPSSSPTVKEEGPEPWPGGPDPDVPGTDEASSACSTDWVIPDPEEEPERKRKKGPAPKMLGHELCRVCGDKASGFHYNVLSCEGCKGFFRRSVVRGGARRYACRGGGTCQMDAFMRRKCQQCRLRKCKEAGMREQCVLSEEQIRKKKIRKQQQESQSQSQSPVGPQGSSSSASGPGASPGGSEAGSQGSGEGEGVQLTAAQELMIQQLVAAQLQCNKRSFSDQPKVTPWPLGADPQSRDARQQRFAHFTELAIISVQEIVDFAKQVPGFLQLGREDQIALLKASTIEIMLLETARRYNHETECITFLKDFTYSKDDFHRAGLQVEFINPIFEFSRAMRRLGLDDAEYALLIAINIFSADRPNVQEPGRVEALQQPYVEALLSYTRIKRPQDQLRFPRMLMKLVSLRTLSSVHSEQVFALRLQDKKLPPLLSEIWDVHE
hcDAF12 ag: confirmation of H. contortus DAF-12 agonists | shares compounds with hcDAF12 agonist | 61% of 3,400 active | activation, % at 6.8 µM | HEK293 hcDAF-12 lit1-tk-luc reporter, luminescence; % of Δ7-dafachronic acid response;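 active means mean activation across triplicate tests above the threshold derived from the earlier primary screen, cut at about 5.5% in these data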;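 further: 0% = DMSO only wells and 100% = 3 µM Δ7-dafachronic acid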
hgDAF12 conf: hgDAF-12 agonism, confirmation assay; shares compounds with hgDAF12 agonist; HEK293 GAL4-hgDAF12 luciferase reporter, agonist mode; percent of butyrate response; activation, % at 6.8 µM; 80% of 3,300 active; AID 743050;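 active means mean activation over triplicate wells above the hit cutoff derived from the earlier primary screen, cut at about 11% in these data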;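 further: 0% = DMSO low control and 100% = 2 mM sodium butyrate high control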
LXRb DAF12 ctr: counter-screen for DAF-12 agonists: agonists of human LXR-beta; shares compounds with hgDAF12 agonist; 3,300 tested, under 10 active; HEK293 Gal4-LXR luciferase reporter, 24 h; activation, % at 6.8 µM;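 active means mean activation of the triplicate above a set limit carried over from the primary screen, none filed active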
The depositor's hits bear a star; x = not tested or not shown. Shown are actives, neighbours in structure and some others; about 4.1% of the full set was active somewhere.

SMILES | hgDAF12 agonist | ssDAF-12 act | DAX1 inh-1 | hcDAF12 agonist | DAX1 inh-2 | DAX1 inh confirm | SF1 AF2mut Luc | LXRb hcDAF ctr | hcDAF12 ag | hgDAF12 conf | LXRb DAF12 ctr
O=C(Nc1ccc(N2CCCCCC2)cc1)c1ccc[nH]1 | 14.8* | 0.6 | 0.9 | 7.3* | 12.5* | 9.4* | 5.8* | 1.6 | 10.0* | 17.2* | 0.9
Oc1[nH]c2ccccc2c1N=Nc1c(F)c(F)c(Cl)c(F)c1F | 0.0 | -1.0 | 0.9 | 1.4 | 0.6 | x | x | x | x | x | x
C(=NOCc1ccccc1)c1ccccn1 | 16.7* | -0.3 | 2.6 | 1.8 | 6.0* | 6.1* | 2.9* | x | x | 14.5* | 0.6
Cc1cc(/C=C\c2ccccc2)nc2ccccc12 | 15.4* | 0.8 | 5.6* | 10.3* | 6.0* | 6.4* | 4.1* | 0.8 | 8.6* | 16.7* | 0.5
O=C(/C=C1\OCc2ccccc21)c1ccccc1 | 19.4* | 1.3* | x | 9.5* | 5.6* | 7.2* | 4.8* | 0.9 | 10.8* | 17.1* | 0.7
Cc1ccc(-c2nc(Nc3ccccc3)n[nH]2)cc1 | 14.4* | 1.4* | 2.4 | 12.2* | 6.2* | 23.0* | 11.4* | 1.9 | 13.1* | 21.7* | 1.3
CC(=O)N1CCN(c2ccc(NC(=O)c3cc4ccccc4o3)cc2)CC1 | -0.6 | -1.8 | -0.9 | -2.0 | -0.4 | x | x | x | x | x | x
Cc1ccc(C(=O)Nc2nnc(-c3ccc(C(C)(C)C)cc3)s2)cc1 | 1.5 | -1.0 | 0.2 | 0.5 | -0.2 | x | x | x | x | x | x
Cc1nc(N)sc1-c1csc(Nc2ncccn2)n1 | 16.2* | -0.2 | 1.3 | 3.6 | 5.4* | 8.4* | 4.8* | x | x | 12.5* | 0.5
COc1cc(NS(=O)(=O)c2ccc(NC(=O)COc3ccccc3C)cc2)nc(OC)n1 | 1.4 | -0.3 | 0.2 | -1.2 | 1.2 | x | x | x | x | x | x
Cc1ccc(-c2c(NC(=O)c3cccc(C)c3)nc3ncccn23)cc1 | 8.5 | -1.2 | x | -2.3 | -0.8 | x | x | x | x | x | x
COc1ccc2nc(NC(=O)c3ccoc3C)sc2c1 | 14.8* | 0.8 | -0.4 | 9.9* | 5.5* | 14.2* | 4.4* | 1.4 | 5.9* | 19.1* | 1.3
C=CCNC(=O)c1cnn(-c2ccccc2)c1-c1ccccc1 | 0.3 | -1.4 | -0.7 | 0.5 | -0.1 | x | x | x | x | x | x
C[C@@H]1CN([C@H](C)CO)C(=O)c2cc(NC(=O)Nc3ccc(F)cc3)ccc2O[C@H]1CN(C)C(=O)Nc1ccc(C(F)(F)F)cc1 | x | x | -0.6 | x | x | x | x | x | x | x | x
CC(=O)c1cccc(NS(=O)(=O)c2ccc(N/C=C\C(=O)c3ccc(C)cc3)cc2)c1 | 3.3 | -0.2 | -2.5 | 1.0 | 0.7 | x | x | x | x | x | x
O=C1C(c2cc(=O)c3ccccc3[nH]2)=C(O)c2ccccc21 | 21.1* | 1.6* | 3.2 | 10.3* | 4.6* | 16.4* | 8.0* | 1.1 | 8.1* | 18.3* | 0.8
CC1CCC(NC(=O)c2cc3c(s2)CCCC3)CC1 (stereo not drawn) | 14.5* | -0.2 | 1.9 | 2.0 | 6.1* | 6.7* | 4.5* | x | x | 12.1* | 0.4
COc1ccc(C(=O)COC(=O)c2ccc(N(C)C)cc2)cc1 | 4.9 | -1.7 | 0.1 | -0.7 | -1.4 | x | x | x | x | x | x
O=C(NCCc1ccc(F)cc1)Nc1ccc2c(c1)OCO2 | 8.9 | -0.4 | 2.8 | 2.3 | 1.8 | x | x | x | x | x | x
Cc1ccc2nc(-c3cccc(Br)c3)c(Cc3ccsc3)n2c1 | 14.7* | -0.5 | x | 3.1 | 4.5* | 2.9 | 1.0 | x | x | 4.8 | 0.3
Cc1ccc(-c2cc(-c3ccccc3Cl)[nH]n2)c(O)c1 | 19.8* | 1.4* | 6.8* | 10.3* | 6.0* | 13.8* | 8.0* | 0.9 | 10.9* | 20.9* | 0.8
COc1ccc2c(c1)CCCN2C(=O)C1CCCN(S(=O)(=O)c2ccccc2)C1 (stereo not drawn) | -2.7 | -1.2 | x | -4.3 | -1.4 | x | x | x | x | x | x
O=C1CCC[C@H]2C[C@H](NCc3ccc(Cl)cc3)CC[C@]23CCCN13 | -1.6 | -1.0 | x | 0.3 | x | x | x | x | x | x | x
CCS(=O)(=O)Nc1ccc2c(c1)C(=O)N(C)[C@@H]1CC[C@H](CC(=O)OC)O[C@H]1CO2 | 1.4 | -1.2 | x | 0.8 | 0.7 | x | x | x | x | x | x
NC(=O)c1ccccc1N/C=C/C(=O)c1ccc(Cl)cc1Cl | 15.5* | 0.3 | -1.0 | 8.1* | 6.3* | 17.2* | 7.6* | 1.4 | 8.2* | 17.1* | 0.9
SMILES | hgDAF12 agonist | ssDAF-12 act | DAX1 inh-1 | hcDAF12 agonist | DAX1 inh-2 | DAX1 inh confirm | SF1 AF2mut Luc | LXRb hcDAF ctr | hcDAF12 ag | hgDAF12 conf | LXRb DAF12 ctr
CCc1nnc(NS(=O)(=O)c2ccc(NC(=O)c3ccc([N+](=O)[O-])s3)cc2)s1 | 1.0 | -0.8 | 0.6 | 0.6 | -0.6 | x | x | x | x | x | x
Cc1cc(C)cc(OC(C)CCN2CCC(C(O)(c3ccccc3)c3ccccc3)CC2)c1 (stereo not drawn) | 3.0 | -1.4 | x | 0.8 | -0.1 | x | x | x | x | x | x
O=C(Nc1ccc2c(c1)OCO2)c1ccc(Cl)s1 | 16.4* | 1.9* | 0.3 | 14.2* | 4.6* | 11.6* | 9.9* | 1.7 | 12.0* | 21.0* | 1.1
O=C(Nc1nc2ccccc2[nH]1)C1CCCC1 | 14.8* | 0.0 | 0.6 | 3.6 | 4.9* | 6.5* | 5.7* | x | x | 13.1* | 1.1
CC1(C(=O)Nc2ccc3ccccc3c2)CCC(=O)N1CCOc1ccccc1 (stereo not drawn) | -4.5 | -0.9 | x | 0.1 | 2.5 | x | x | x | x | x | x
Fc1ccc2nc(N3CCCC3)sc2c1 | 28.1* | -0.8 | 1.3 | 4.8 | 5.2* | 7.9* | 5.0* | x | x | 15.1* | 0.9
Cc1nc(Nc2ccc(C(=O)O)cc2)sc1-c1ccccc1 | 16.6* | 2.6* | 0.8 | 10.4* | 5.5* | 2.7 | 0.3 | 1.5 | 7.2* | 10.0 | 0.7
CC(=O)N1CCCN(C(=O)c2cc(COc3c(F)cccc3F)on2)CC1 | 0.6 | -1.1 | 0.5 | 0.2 | -0.7 | x | x | x | x | x | x
COc1ccc(NC(=O)c2ccc3c(c2)N(C)CCS3)cc1 | 23.9* | 0.8 | 0.9 | 5.4 | 7.3* | 12.0* | 7.5* | x | x | 18.9* | 0.8
Cc1ccc(C(=O)NC2CCC(C)CC2)s1 (stereo not drawn) | 19.5* | 1.0* | 0.8 | 3.6 | 13.8* | 15.4* | 6.6* | x | x | 18.0* | 0.8
COc1ccc2c(c1)NC(=O)[C@@]2(CCN1C(=O)c2ccccc2C1=O)c1[nH]c2ccccc2c1CCN1C(=O)c2ccccc2C1=O | -4.3 | -2.4 | x | -3.6 | x | x | x | x | x | x | x
CCC1NC(=O)c2cc3ccccc3cc2-n2c1nc1ccc(OC)cc1c2=O (stereo not drawn) | -1.1 | -0.5 | 0.6 | 0.8 | 0.2 | x | x | x | x | x | x
Cc1ccc(/C(N)=N/OC(=O)c2cccs2)cc1 | 20.6* | 1.0* | 1.6 | 11.6* | 6.5* | 5.9* | 5.1* | 1.4 | 4.8 | 16.6* | 0.8
